From the supplement of paper PMC10849652
The full data set covers some 7,900 targets. This sample favours those with a hit. About 0.6% of all pairs of compound and target were hits.

Compound: c1cn2cc(-c3ccc4cn[nH]c4c3)nc(Nc3ccc(N4CCOCC4)cc3)c2n1 [entospletinib]
Experiment: log2 fold change, soluble protein after heating vs DMSO (PISA); higher = thermal stabilisation; K562 cells, 10 uM, 30 min; active = over 0.2 and 3.5 SD of the protein, either way, in both replicates (recomputed)
In short: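 K562 cells at 2×10^6 cells/mL were given 10 μM compound for 30 min. Aliquots then went through 3 min of heating across 48°C-58°C, were pooled, and were extracted in PBS with 0.5% NP-40 at 4°C, and the supernatant after 21,000xg for 90 min was quantified by TMTpro 16plex LC-MS/MS with channel sums equalised. Thermal stability relative to control samples, from duplicates, is given as log2 fold change.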

UniProt Q9Y605, sequence (Q9Y605 whole entry, looked up): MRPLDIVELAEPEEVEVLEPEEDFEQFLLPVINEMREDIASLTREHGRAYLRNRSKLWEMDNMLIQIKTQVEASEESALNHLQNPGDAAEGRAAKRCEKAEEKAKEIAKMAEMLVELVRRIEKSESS
UniProt Q8TEM1, sequence (Q8TEM1 whole entry, looked up): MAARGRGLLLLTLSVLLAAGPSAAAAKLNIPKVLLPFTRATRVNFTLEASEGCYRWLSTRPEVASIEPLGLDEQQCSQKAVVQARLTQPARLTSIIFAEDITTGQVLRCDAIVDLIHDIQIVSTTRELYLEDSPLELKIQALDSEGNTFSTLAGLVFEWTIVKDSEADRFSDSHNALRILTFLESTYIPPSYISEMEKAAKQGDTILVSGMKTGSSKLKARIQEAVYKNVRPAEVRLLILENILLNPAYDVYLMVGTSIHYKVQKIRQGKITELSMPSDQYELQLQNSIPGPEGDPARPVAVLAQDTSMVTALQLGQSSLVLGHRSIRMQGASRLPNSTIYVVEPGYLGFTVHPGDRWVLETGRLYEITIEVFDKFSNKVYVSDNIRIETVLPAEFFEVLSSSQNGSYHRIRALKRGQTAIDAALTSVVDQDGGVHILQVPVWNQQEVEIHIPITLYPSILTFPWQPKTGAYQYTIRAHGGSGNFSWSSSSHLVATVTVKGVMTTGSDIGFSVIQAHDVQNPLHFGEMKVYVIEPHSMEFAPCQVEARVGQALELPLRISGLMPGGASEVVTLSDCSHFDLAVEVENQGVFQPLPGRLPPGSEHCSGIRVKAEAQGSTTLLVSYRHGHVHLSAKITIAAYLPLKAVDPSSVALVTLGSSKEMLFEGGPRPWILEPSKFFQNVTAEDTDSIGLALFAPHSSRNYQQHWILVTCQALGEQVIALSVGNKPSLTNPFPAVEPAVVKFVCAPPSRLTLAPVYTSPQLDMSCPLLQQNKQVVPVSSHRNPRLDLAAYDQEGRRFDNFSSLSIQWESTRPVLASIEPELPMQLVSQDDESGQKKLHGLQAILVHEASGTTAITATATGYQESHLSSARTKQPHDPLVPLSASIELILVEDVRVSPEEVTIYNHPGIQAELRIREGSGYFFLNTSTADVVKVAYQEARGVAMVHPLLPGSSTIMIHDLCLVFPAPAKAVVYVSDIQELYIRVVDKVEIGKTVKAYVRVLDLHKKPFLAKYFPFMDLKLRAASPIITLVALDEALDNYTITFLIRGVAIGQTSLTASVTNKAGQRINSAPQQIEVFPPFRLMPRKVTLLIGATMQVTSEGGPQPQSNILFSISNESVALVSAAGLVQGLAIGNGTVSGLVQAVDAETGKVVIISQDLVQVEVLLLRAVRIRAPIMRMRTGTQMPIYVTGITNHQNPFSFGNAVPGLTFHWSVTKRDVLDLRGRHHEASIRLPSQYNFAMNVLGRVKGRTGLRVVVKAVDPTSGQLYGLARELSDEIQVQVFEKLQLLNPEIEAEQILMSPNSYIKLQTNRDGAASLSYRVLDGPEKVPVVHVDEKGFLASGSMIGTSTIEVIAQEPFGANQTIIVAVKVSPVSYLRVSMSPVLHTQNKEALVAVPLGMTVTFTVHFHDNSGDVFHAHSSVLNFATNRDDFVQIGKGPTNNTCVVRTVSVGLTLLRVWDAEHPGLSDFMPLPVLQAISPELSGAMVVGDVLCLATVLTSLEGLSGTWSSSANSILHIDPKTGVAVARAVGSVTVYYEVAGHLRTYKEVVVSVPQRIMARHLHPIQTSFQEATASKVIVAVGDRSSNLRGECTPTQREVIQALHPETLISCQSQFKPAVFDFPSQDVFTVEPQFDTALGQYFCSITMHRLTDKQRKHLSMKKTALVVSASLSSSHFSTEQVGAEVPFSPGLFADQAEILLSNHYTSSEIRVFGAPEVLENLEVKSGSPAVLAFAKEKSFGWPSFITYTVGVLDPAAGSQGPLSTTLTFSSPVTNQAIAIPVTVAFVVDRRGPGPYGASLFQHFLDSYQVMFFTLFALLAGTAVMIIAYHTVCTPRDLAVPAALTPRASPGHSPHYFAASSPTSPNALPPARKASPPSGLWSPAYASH
UniProt Q16795, sequence (Q16795 whole entry, looked up): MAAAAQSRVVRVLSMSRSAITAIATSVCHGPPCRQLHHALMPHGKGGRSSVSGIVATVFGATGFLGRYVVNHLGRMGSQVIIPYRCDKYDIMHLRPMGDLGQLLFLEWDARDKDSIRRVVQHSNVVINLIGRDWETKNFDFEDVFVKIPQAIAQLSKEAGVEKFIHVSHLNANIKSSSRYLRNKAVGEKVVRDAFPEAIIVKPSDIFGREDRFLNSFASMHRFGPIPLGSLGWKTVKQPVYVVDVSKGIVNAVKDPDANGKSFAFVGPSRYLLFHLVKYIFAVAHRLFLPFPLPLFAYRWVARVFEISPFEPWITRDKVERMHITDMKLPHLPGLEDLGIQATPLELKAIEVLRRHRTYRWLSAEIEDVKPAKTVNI
UniProt Q9UI09, sequence (Q9UI09 whole entry, looked up): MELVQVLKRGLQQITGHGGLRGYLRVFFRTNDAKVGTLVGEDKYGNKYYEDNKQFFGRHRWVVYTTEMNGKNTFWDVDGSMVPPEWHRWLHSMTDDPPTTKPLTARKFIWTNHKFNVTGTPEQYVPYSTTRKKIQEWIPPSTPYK
UniProt Q08J23, sequence (Q08J23 whole entry, looked up): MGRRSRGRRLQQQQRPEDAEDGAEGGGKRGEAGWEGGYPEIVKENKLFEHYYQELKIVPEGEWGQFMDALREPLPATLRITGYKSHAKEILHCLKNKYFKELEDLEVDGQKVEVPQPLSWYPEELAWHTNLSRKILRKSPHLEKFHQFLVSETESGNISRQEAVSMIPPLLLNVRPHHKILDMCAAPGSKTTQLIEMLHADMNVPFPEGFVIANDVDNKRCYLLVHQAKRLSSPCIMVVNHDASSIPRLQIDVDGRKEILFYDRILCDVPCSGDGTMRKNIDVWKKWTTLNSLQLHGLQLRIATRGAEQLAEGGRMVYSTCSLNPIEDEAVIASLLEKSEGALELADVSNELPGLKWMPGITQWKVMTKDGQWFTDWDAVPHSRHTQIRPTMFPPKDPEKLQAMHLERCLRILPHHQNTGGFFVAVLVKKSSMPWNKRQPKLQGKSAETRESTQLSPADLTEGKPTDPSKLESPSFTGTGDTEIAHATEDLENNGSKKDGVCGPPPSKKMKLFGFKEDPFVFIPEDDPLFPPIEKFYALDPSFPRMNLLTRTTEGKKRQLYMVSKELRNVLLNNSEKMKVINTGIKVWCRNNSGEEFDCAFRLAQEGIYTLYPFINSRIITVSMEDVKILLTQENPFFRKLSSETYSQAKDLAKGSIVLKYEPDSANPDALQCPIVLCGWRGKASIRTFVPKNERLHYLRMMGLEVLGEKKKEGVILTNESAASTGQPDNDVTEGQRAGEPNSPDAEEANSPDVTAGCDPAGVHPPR
UniProt Q6VY07, sequence (Q6VY07 whole entry, looked up): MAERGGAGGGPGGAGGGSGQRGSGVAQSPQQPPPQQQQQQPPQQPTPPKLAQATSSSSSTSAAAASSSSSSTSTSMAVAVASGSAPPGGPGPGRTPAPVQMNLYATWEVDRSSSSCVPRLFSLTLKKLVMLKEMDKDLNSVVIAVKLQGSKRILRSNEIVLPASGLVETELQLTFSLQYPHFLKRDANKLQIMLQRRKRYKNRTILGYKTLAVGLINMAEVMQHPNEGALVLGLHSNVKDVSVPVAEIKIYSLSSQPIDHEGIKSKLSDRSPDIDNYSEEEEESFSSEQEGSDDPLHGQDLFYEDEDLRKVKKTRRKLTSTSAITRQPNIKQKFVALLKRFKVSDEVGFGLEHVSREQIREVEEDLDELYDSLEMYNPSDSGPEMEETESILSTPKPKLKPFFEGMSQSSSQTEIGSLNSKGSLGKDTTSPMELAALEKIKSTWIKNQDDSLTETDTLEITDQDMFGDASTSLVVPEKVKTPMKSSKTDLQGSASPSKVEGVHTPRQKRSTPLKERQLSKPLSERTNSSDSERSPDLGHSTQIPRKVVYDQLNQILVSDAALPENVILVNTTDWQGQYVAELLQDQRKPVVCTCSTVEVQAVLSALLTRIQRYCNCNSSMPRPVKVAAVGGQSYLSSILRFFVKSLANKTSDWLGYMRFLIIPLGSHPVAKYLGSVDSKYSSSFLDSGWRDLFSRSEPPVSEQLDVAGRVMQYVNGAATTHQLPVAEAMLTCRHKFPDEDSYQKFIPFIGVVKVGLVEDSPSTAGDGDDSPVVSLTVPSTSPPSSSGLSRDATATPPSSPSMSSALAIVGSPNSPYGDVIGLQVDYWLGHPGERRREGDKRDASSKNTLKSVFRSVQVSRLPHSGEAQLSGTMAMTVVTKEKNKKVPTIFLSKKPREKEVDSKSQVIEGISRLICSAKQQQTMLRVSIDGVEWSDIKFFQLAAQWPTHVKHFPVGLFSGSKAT
UniProt Q8WV92, sequence (Q8WV92 whole entry, looked up): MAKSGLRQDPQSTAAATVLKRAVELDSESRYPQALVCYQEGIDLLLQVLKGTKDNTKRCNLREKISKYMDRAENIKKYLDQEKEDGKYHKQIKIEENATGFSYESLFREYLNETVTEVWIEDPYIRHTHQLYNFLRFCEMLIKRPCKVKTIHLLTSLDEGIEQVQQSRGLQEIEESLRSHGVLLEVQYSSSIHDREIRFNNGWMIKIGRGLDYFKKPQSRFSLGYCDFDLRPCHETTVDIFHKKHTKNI
UniProt O95169, sequence (O95169 whole entry, looked up): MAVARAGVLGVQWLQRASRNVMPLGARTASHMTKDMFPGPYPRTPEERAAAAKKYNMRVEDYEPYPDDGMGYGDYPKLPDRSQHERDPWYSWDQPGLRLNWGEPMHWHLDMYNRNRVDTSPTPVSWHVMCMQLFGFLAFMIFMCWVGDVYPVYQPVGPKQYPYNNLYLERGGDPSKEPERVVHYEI
UniProt P84157, sequence (P84157 whole entry, looked up): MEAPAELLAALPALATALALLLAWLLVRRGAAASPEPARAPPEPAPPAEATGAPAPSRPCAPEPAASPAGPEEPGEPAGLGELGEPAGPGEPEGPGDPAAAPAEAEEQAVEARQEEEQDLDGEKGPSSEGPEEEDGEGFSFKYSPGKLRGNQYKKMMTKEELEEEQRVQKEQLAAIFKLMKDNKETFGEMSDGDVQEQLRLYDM

log2 fold change, inactive:
MRPS24 (UniProt Q96EL2) 0.086
NPC1 (UniProt O15118) 0.023
NDUFB8 (UniProt O95169) 0.067
MXRA7 (UniProt P84157) -0.008
NDUFA12 (UniProt Q9UI09) -0.025
NUP98 (UniProt P52948) 0.003
PACS1 (UniProt Q6VY07) 0.046
NUP205 (UniProt Q92621) -0.041
NBN (UniProt O60934) 0.009
MRFAP1 (UniProt Q9Y605) 0.005
MITD1 (UniProt Q8WV92) -0.133
MINK1 (UniProt Q8N4C8) -0.026
MRPS25 (UniProt P82663) 0.029
NUP210 (UniProt Q8TEM1) -0.125
NOLC1 isoform 2 (UniProt Q14978) 0.062
MRPS2 (UniProt Q9Y399) 0.059
MON1B (UniProt Q7L1V2) 0.017
OGFOD1 (UniProt Q8N543) 0.018
NDUFA9 (UniProt Q16795) -0.011
NSUN2 (UniProt Q08J23) 0.011
NOP2 isoform 4 (UniProt P46087) 0.147
MRPL50 (UniProt Q8N5N7) -0.005
NOSIP (UniProt Q9Y314) -0.146
